Here are results for 16 compounds from PubChem BioAssay (NCATS).

The test system of test [1] is CRL-7250. Kind of test: Cytotoxic Profiling of Annotated Libraries Using Quantitative High-Throughput Screening (AID 1296008). Also: potency is read from the fitted curve at half-maximal effect. As to max response: % is scaled to controls: 0 for no effect and ±100 for the full control effect. As to conditions: Five cell lines viability, CellTiter-Glo ATP luminescence, 48-72 h; max response: stronger effect = lower value. In outline:
(§1)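 Cytotoxicity was measured as CellTiter-Glo ATP luminescence, read after 10 min at room temperature. Compound treatment of the cells lasted 48 or 72 hr at 37 degrees Celsius in a qHTS format.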
Background: In ATP-based viability assays light output follows the ATP content of the culture.

The next test relates to HEK293. The test is described as above. Particulars: Five cell lines viability, CellTiter-Glo ATP luminescence, 48-72 h; max response: stronger effect = lower value. In outline:
as §1

In test [2] the test system is HaCat. Described as above. As to conditions: Five cell lines viability, CellTiter-Glo ATP luminescence, 48-72 h; max response: stronger effect = lower value. In outline:
as §1

For another test, the system named is KB-3-1. The description is as above. Particulars: Five cell lines viability, CellTiter-Glo ATP luminescence, 48-72 h; max response: stronger effect = lower value. In outline:
as §1

A further test deals with NIH3T3. The test is described as above. As to conditions: Five cell lines viability, CellTiter-Glo ATP luminescence, 48-72 h; max response: stronger effect = lower value. In outline:
as §1

The subject of test [3] is CRL-7250. Kind of test: qHTS assay to identify novel small-molecules to repurpose for Merkel cell carcinoma treatment (AID 1296009). Particulars: MCC and control cell lines, CellTiter-Glo viability, 72 h; at 44.8 µM (top of the series) unless noted. In outline:
(§2)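 Cell viability, measured as CellTiter-Glo luminescence, was normalized between DMSO and no-cell wells. The cells had been exposed to 8- or 11-point compound dilutions for 72 hr at 37 degree celsius.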

For test [4], the system named is HACAT. The description is as above. Particulars: MCC and control cell lines, CellTiter-Glo viability, 72 h; at 44.8 µM (top of the series) unless noted. In outline:
as §2

In a further test the test system is HEK293T. The test is described as above. Particulars: MCC and control cell lines, CellTiter-Glo viability, 72 h; at 44.8 µM (top of the series) unless noted. In outline: as §2

Where “and” joins values, the source holds several entries; their conditions need not be identical. Equal entries are not always repeated. Results filed as inconclusive are left out. Where a structure was tested more than once in an assay, its records may differ in their call. Values without a mark were called inactive. Calls of active or inactive are those of the source. Calls follow the shape of the dose curve; as a rule, active = well fitted inhibition curve with a large enough effect; inconclusive = small, poorly fitted or top-dose-only effect; inactive = flat fitted curve, though single readings scatter.
Also: nearly all actives have a fitted effect of over 60% in size.

In the case of `Cc1ccccc1-n1c(Cn2ncc3c(N)ncnc32)nc2cccc(C)c2c1=O`, the max response in the test with CRL-7250 [1] is -1.16%; with NIH3T3 it was 1.98%. In addition, the outcome in the test with CRL-7250 [1], in the test with HEK293, with HaCat [2], with KB-3-1, with NIH3T3 and in the test on CRL-7250 [3] was inactive. The result with HACAT [4] and in the test with HEK293T was inactive.
As for `CCOCCOC(C)=O`, the max response is -13% in the test on CRL-7250 [1]; -1.29% in the test with HEK293; -11.2% in the test with HaCat [2]; -19.2% with KB-3-1; -2.47% in the test on NIH3T3.
In the case of `CC(C)NCC(O)c1ccc([N+](=O)[O-])cc1` (stereo not given), the max response is -2.22% in the test on CRL-7250 [1]; -8.6% with HEK293; -38.9% in the test with HaCat [2]; -11.6% with KB-3-1; -0.143% in the test on NIH3T3.
As to `CC(C)[C@]12O[C@@H]1[C@@H]1O[C@]13[C@]1(O[C@H]1C[C@@H]1C4=C(CC[C@@]13C)C(=O)OC4)[C@H]2O`, the max response in the test on CRL-7250 [1] was -124%; with HEK293, -111%; in the test on HaCat [2], -144%; in the test with NIH3T3, -117%. In addition, the Potency in the test on KB-3-1 is 1 nM (active).
In the case of `Cc1ccccc1-n1c(Cn2cnc3c(N)ncnc32)nc2cccc(C)c2c1=O`, the Potency in the test with CRL-7250 [1] was 833 nM (active); in the test on HEK293 it was 1480 nM (active); in the test with HaCat [2], 590 nM (active); in the test on KB-3-1, 1320 nM (active); in the test on NIH3T3 it was 2.64 µM (active). Also, the compound was called inactive in the test with HEK293 and with HEK293T. The max response was -10.3% with HaCat [2], 0.515% in the test with KB-3-1 and -1.65% in the test with NIH3T3.
`O=C(NCC1CCOCC1)c1cnc(Nc2ccc(Cl)cc2Cl)nc1C(F)(F)F`: the max response with CRL-7250 [1] is 4.29% and -22.6%; in the test on HEK293, -4.23%; in the test on HaCat [2], -8.57% and -14.9%; in the test on KB-3-1, -20.4%; in the test with NIH3T3, -3.44% and -3.65%. In the test on HEK293, the Potency was 8200 nM (active). Also, the outcome with KB-3-1 was inactive.
In the case of `CC(C)N(CCNC(=O)CN1CCCC1=O)C(C)C`, the max response in the test on CRL-7250 [1] is 4.66% and -0.977%; with HEK293 it was 4.1% and 1.15%; in the test on HaCat [2], -6.79% and -2.04%; in the test with KB-3-1 it was -4.8%; in the test with NIH3T3, 2.3%. Also, the compound was called inactive in the test with KB-3-1 and with NIH3T3.
Take `O=C1CCC[C@@H]2[C@H]3CCCN4CCC[C@@H](CN12)[C@@H]34`: the max response was 0.603% in the test with CRL-7250 [1], -4.12% in the test on HEK293, 3.98% in the test with HaCat [2] and 2.17% in the test with KB-3-1. The result in the test on NIH3T3 was inactive.
For the compound `S=C(NC1CCCCC1)N1CCC(c2cnc[nH]2)CC1`, the max response in the test with CRL-7250 [1] is -0.728%; with HEK293, -0.423%; with HaCat [2], -12.4%; with KB-3-1 it was -10.7%; with NIH3T3 it was -20.5%.
For the compound `Nc1c(Cl)c(Cl)c(Cl)c(Cl)c1Cl`, the max response in the test on CRL-7250 [1] is -6.12%; in the test on HEK293 it was -6.61%; in the test on HaCat [2] it was -3.9%; with KB-3-1 it was -13%; in the test with NIH3T3 it was 2.9%.
Consider `C[C@@H]1O[C@@H](O[C@@H]2C=C3CC[C@@H]4[C@@H](CC[C@]5(C)[C@H](c6ccc(=O)oc6)CC[C@@]45O)[C@@]3(C)CC2)[C@H](O)[C@H](O)[C@H]1O`, for which the Potency with CRL-7250 [1] is 11.8 nM (active); with HEK293, 16.6 nM (active); in the test with HaCat [2], 46.9 nM (active); in the test on KB-3-1 it was 26.4 nM (active); with NIH3T3, 3.72 µM (active).
For the compound `COc1cc2cc(c1Cl)N(C)C(=O)C[C@H](OC(=O)C(C)C)[C@]1(C)O[C@H]1[C@H](C)[C@@H]1C[C@@](O)(NC(=O)O1)[C@H](OC)C=CC=C(C)C2`, the max response with CRL-7250 [1] was -68.5%; with HEK293 it was -91.4%; with HaCat [2], -21.1%; in the test with NIH3T3, -88.8%. The Potency with KB-3-1 is 332 nM (active).
Turning to `CC(C)[C@]12O[C@H]1[C@@H]1O[C@]13[C@]1(O[C@H]1C[C@H]1C4=C(CC[C@@]13C)C(=O)OC4)[C@@H]2O`, the Potency with CRL-7250 [1] is 82 nM (active); with HEK293, 7.3 nM (active); in the test with HaCat [2], 130 nM (active); in the test on KB-3-1, 65.1 nM (active); in the test on NIH3T3, 0.092 µM (active).
Regarding `CC(C)(O)C(=O)Nc1ccc([N+](=O)[O-])c(C(F)(F)F)c1`, the max response in the test with CRL-7250 [1] was -26.4%; in the test on HEK293, -21.8%; in the test on HaCat [2] it was -2.45%; in the test with KB-3-1, -3.83%. For the same compound, in the test with NIH3T3, the compound was classed as inactive.
Take `O=C(N[C@@H](COc1ccc2[nH]c(=O)[nH]c2c1)c1ccccc1)c1cccn(Cc2ccc(F)c(F)c2)c1=O`: the max response in the test on CRL-7250 [1] is -47.2%; in the test with HEK293 it was -35.2% and -9.78%; with HaCat [2] it was -18%; with KB-3-1, -0.47%; in the test with NIH3T3 it was -25.3%.
Regarding `O=c1[nH]c2ccc(Cl)cc2c(N[C@@H]2CN3CCC2CC3)c1-c1nc2ccccc2[nH]1`, the Potency was 2.35 µM (active) and 6.51 µM (active) in the test with CRL-7250 [1]; 59 nM (active) with HEK293; 16600 nM (active) with HaCat [2]; 3720 nM (active) in the test with KB-3-1; 83.3 nM (active) and 206 nM (active) in the test on NIH3T3. Besides, in the test with HEK293, the max response is -122%.
